Experimental findings from PubChem BioAssay (Tox21) are described below.

A number with no mark means an inactive call. Inconclusive results are not listed. The source made the active and inactive calls. Unless noted, calls come from the whole dose curve.

Experiment [1] can be described thus: Nuclear factor erythroid 2-related factor 2/antioxidant responsive element (Nrf2/ARE) small molecule agonists: qHTS cell viability counter screen in human keratinocytes (AID 1919968; active = well fitted curve in the direction sought with a large enough effect in the repeat runs; an effect the other way counts as inactive or inconclusive; note: nearly all actives have a fitted effect of over 55% in size). The essentials:
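Parallel cytotoxicity read: KeratinoSens HaCaT cells, compound treatment 23 h, viability by CellTiter-Fluor fluorescence 1 h post-reagent.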

The nature of experiment [2]: Nuclear factor erythroid 2-related factor 2/antioxidant responsive element (Nrf2/ARE) small molecule agonists: luciferase reporter gene qHTS assay in human keratinocytes (AID 1919969). Note: nearly all actives have a fitted effect of over 35% in size. Note: potency is the fitted concentration of half-maximal effect.
Experiment [3] concerns the target Gonadotropin-releasing hormone receptor (Homo sapiens) (UniProt P30968). Nature of the experiment: Human gonadotropin-releasing hormone receptor (GnRHR) small molecule agonists, calcium flux assay in GnRHR-HEK293 cells (AID 1920063). Note: nearly all actives have a fitted effect of over 35% in size. A digest of the protocol:
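Calcium flux, agonist mode, human GnRHR stably integrated in HEK293; dye 1 h at 37 C before compound; Ex/Em=480/540 kinetic read, 3 min; 15 concentrations, triplicate.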

For experiment [4], the target named is KiSS-1 receptor (Homo sapiens) (UniProt Q969F8). Nature of the experiment: Human kisspeptin (KISS1R) small molecule agonists, calcium flux assay in KISS1R-HEK293 cells (AID 1920064; active = well fitted curve in the direction sought with a large enough effect in the repeat runs; an effect the other way counts as inactive or inconclusive). The essentials: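 Triplicate 15-concentration series were applied to dye-loaded human KISS1R HEK293 cells, and agonist-evoked calcium fluorescence was captured for 3 min.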
Experiment [5] is described as follows: G protein-coupled receptor (GPCR) small molecule agonists, calcium flux assay: HEK293 wild type cell line counter screen (AID 1920065). A digest of the protocol:
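Non-specific calcium responders were flagged by adding DMSO-dissolved compounds to dye-loaded cells and reading 480/540 nm fluorescence each second for 3 min; ATP served as positive control.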

A short description of experiment [6]: p53 small molecule agonists, cell-based qHTS assay with human liver microsomes (AID 1963577).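 Note: p53 response element beta-lactamase reporter cells with liver microsomes plus NADPH.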 The essentials:
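Reporter activation was measured by LiveBLAzer fluorescence intensity in p53RE-bla cells, which had been exposed to compounds for 16 h at 37 C alongside 0.5 mg/mL human liver microsomes and 0.5 mg/mL NADPH (final concentrations).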

Experiment [7] is described as follows: p53 small molecule agonists, cell-based qHTS assay with rat liver microsomes: qHTS cell viability counter screen (AID 1963580). Note: nearly all actives have a fitted effect of over 45% in size. A digest of the protocol: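 After the beta-lactamase ratio was read, CellTiter-Glo was added to the same wells and luminescence measured at 30 min; cells had been treated 16 h at 37 C with compounds, rat liver microsomes and NADPH (0.5 mg/mL final each).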

The nature of experiment [8]: p53 small molecule agonists, cell-based qHTS assay (AID 1963582; active = well fitted activation curve with a large enough effect in the signal ratio in the repeat runs, not every such curve was filed as active; the % refers to the signal ratio). The essentials: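 Beta-lactamase reporter cells (p53RE-bla) treated with compounds for 16 h at 37 C; FRET substrate, 2 h, room temperature; fluorescence intensity.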
For experiment [9], the target named is 5-hydroxytryptamine receptor 2A (Homo sapiens) (UniProt P28223). Briefly: 5-hydroxytryptamine receptor 2A (HTR2A) small molecule antagonists, cell-based qHTS assay (AID 1963586). Note: nearly all actives have a fitted effect of over 45% in size. A digest of the protocol: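 CHO cells stably expressing human HTR2A were plated for 18 h at 37 C, then loaded with calcium dye for 1 h. Compounds were preincubated 5 min at room temperature before DOI (4 nM solution) was added. Kinetic fluorescence was read for 3 min.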

For experiment [10] the target is unchanged. Briefly: 5-hydroxytryptamine receptor 2A (HTR2A) small molecule agonists, cell-based qHTS assay (AID 1963587). Note: nearly all actives have a fitted effect of over 30% in size. The essentials:
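CHO cells stably expressing human HTR2A, plated 18 h, loaded with calcium dye 1 h at 37 C. Agonist mode: compounds added and intracellular calcium fluorescence recorded kinetically for 2 min at 1 sec intervals.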

Experiment [11] concerns the target Muscarinic acetylcholine receptor M1 (Homo sapiens) (UniProt P11229). Briefly: Cholinergic receptor muscarinic 1 (CHRM1) small molecule agonists, cell-based qHTS assay (AID 1963589). Note: nearly all actives have a fitted effect of over 35% in size. A digest of the protocol: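 qHTS, 15-point titration, 3 independent runs: compounds pin-transferred onto dye-loaded CHRM1-CHO cells (human M1), calcium fluorescence followed every second to detect agonism.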

The nature of experiment [12]: cAMP Responsive Elements (CRE) small molecule agonists, cell-based qHTS assay (AID 1963590). The essentials:
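Quantitative HTS for CRE agonists: HEK 293T CRE-bla cells, overnight plating, 3 h compound incubation at 37 C/5% CO2, then 2 h room-temperature LiveBLAzer B/G FRET substrate loading.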

Experiment [13] deals with Beta-2 adrenergic receptor (Homo sapiens) (UniProt P07550). Briefly: Adrenergic beta2 receptor (ADRB2) small molecule antagonists, cell-based qHTS assay (AID 1963592). Note: series mostly up to about 92 µM; nearly all actives have a fitted effect of over 50% in size. A digest of the protocol: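 Assay format: CHO-ADRB2 cells, 18-20hr seeding at 37C/5% CO2, then compound plus 1nM isoproterenol agonist mix for 0.5hr RT. Homogeneous time-resolved fluorescence cAMP detection after 1hr, expressed as 665/615 nm ratio.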

The target of experiment [14] is D(2) dopamine receptor (Homo sapiens) (UniProt P14416). Nature of the experiment: Dopamine D2 receptor (DRD2) small molecule agonists, cell-based qHTS assay (AID 1963594). Note: nearly all actives have a fitted effect of over 35% in size. The essentials:
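HEK293 cells stably expressing human DRD2, pre-treated with PDE inhibitor Ro20-1724 (0.1 mM final) and compound 10 min at room temperature, then stimulated with NKH477 (200nM […]) for 30 min. cAMP read by HTRF (665/620 nm).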

Experiment [15] has the same target. Briefly: Dopamine D2 receptor (DRD2) small molecule antagonists, cell-based qHTS assay (AID 1963595; active = well fitted inhibition curve with a large enough effect in the signal ratio in the repeat runs, with a control signal flat; the % refers to the signal ratio). A digest of the protocol:
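Cells were plated and grown for 24 h at 37 °C. Ro20-1724 (0.1 mM final) went in first, then compound for 10 min. NKH477 (200 nM) with quinpirole (12 nM) followed for 30 min at RT, then HTRF detection reagents for 1 h.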

A short description of experiment [16]: cAMP Responsive Elements (CRE) small molecule antagonists, cell-based qHTS assay (AID 1963591; active = well fitted inhibition curve with a large enough effect in the signal ratio in the repeat runs, not every such curve was filed as active; the % refers to the signal ratio). The essentials: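 Fluorescence intensity from cleaved LiveBLAzer B/G substrate (2 h, room temperature) quantified CRE-bla activity in HEK 293T cells exposed 3 h to compound with 0.25 uM final NKH477.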
Experiment [17] in a line: p53 small molecule agonists, cell-based qHTS assay: qHTS cell viability counter screen (AID 1963581). Note: nearly all actives have a fitted effect of over 45% in size. A digest of the protocol:
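Multiplexed with the reporter read, a CellTiter-Glo step (30 min, room temperature) gauges ATP-based viability of HCT-116 p53RE-bla cells after 16 h compound incubation at 37 C.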

Experiment [18] deals with Muscarinic acetylcholine receptor M1 (Homo sapiens) (UniProt P11229). Nature of the experiment: Cholinergic receptor muscarinic 1 (CHRM1) small molecule antagonists, cell-based qHTS assay (AID 1963588). Note: nearly all actives have a fitted effect of over 40% in size. The essentials: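 Compounds were tested at 15 concentrations in three independent runs. Dye-loaded CHRM1-CHO cells were exposed 5 min at room temperature before stimulation by acetylcholine added at 50nM. Intracellular calcium was read kinetically on FDSS for 3 min.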

Experiment [19] can be described thus: p53 small molecule agonists, cell-based qHTS assay with rat liver microsomes (AID 1963578). A digest of the protocol: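 Compound in DMSO added to p53RE-bla cells 5 h post-plating; rat microsomes/NADPH 0.5 mg/mL final; 16 h, 37 C; LiveBLAzer 2 h RT.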
A short description of experiment [20]: p53 small molecule agonists, cell-based qHTS assay with human liver microsomes: qHTS cell viability counter screen (AID 1963579). Note: nearly all actives have a fitted effect of over 45% in size. A digest of the protocol:
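HLM-supplemented (0.5 mg/mL final) and NADPH-supplemented (0.5 mg/mL final) p53RE-bla cultures, 4,000 cells per well, were dosed with compounds in DMSO for 16 h at 37 C; luminescent ATP detection (CellTiter-Glo, 30 min, room temperature) quantified surviving cells.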
% is set by controls: 0 for no effect and ±100 for the full control effect.

KiSS-1 receptor (Homo sapiens), sequence (Q969F8 whole entry, looked up): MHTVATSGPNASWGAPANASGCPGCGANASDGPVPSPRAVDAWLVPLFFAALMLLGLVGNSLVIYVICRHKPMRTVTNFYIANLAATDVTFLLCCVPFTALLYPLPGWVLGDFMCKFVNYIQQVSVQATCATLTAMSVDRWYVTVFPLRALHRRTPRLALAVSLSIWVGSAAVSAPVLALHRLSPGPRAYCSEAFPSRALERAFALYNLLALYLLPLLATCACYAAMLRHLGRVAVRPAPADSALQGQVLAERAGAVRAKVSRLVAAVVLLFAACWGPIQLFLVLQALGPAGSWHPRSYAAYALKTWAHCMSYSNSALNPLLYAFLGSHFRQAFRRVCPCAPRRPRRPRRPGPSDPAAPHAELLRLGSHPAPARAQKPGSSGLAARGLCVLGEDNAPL
Muscarinic acetylcholine receptor M1 (Homo sapiens), sequence (P11229 whole entry, looked up): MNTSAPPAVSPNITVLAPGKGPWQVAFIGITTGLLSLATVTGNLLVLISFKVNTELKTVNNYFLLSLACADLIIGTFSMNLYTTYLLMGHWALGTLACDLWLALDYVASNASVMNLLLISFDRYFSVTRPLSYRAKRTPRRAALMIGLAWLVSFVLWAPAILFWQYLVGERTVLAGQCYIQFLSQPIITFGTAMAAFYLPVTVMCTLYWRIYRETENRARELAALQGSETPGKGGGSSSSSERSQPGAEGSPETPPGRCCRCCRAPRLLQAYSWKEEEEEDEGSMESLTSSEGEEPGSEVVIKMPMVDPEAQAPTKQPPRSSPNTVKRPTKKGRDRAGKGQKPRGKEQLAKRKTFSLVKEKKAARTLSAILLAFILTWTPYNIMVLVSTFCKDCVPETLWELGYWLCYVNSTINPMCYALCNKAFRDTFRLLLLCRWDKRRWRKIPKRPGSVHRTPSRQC
5-hydroxytryptamine receptor 2A (Homo sapiens), sequence (P28223 whole entry, looked up): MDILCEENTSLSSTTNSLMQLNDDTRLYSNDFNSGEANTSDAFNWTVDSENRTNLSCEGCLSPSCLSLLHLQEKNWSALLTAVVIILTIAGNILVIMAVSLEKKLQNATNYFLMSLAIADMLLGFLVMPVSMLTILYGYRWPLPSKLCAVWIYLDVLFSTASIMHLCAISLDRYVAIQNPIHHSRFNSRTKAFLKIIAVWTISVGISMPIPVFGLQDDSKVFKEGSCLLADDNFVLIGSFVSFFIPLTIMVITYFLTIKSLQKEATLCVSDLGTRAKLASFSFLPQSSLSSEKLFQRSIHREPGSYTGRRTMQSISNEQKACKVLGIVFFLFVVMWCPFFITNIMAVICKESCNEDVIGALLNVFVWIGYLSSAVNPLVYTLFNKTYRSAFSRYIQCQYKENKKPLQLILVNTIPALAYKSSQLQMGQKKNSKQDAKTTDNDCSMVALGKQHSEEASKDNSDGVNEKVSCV
D(2) dopamine receptor (Homo sapiens), sequence (P14416 whole entry, looked up): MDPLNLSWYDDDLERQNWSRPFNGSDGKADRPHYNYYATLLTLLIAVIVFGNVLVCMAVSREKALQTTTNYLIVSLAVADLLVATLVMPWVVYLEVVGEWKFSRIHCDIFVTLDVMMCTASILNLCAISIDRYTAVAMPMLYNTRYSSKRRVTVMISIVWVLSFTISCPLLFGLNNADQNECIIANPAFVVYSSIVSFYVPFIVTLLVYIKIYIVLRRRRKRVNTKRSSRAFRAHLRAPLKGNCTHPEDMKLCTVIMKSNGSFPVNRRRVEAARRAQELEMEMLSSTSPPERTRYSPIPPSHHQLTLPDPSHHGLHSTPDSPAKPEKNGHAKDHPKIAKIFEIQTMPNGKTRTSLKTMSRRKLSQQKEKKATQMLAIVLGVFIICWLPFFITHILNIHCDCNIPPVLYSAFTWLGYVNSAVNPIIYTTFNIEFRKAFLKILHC
Beta-2 adrenergic receptor (Homo sapiens), sequence (P07550 whole entry, looked up): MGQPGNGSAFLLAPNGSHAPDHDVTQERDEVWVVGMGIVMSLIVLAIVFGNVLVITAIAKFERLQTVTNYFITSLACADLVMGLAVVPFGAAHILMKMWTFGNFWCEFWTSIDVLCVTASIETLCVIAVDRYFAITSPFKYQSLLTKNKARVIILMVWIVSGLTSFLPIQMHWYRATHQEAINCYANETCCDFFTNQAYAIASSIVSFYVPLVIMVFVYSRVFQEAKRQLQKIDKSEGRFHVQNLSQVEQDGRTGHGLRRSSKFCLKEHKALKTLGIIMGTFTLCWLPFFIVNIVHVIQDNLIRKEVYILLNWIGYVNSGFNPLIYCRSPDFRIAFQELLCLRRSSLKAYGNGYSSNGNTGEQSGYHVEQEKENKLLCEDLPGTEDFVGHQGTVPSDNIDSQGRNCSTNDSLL
Gonadotropin-releasing hormone receptor (Homo sapiens), sequence (P30968 whole entry, looked up): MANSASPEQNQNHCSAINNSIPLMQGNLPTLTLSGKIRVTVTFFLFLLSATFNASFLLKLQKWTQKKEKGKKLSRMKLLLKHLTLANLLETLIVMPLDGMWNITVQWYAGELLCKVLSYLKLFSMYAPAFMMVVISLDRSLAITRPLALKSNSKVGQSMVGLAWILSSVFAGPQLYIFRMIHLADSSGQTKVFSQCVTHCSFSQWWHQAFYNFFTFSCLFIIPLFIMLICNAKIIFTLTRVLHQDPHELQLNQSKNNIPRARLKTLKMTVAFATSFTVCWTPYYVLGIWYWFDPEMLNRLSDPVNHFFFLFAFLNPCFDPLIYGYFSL

With `C=CCn1c(=O)n(CC=C)c(=O)n(CC=C)c1=O`, the Potency entry in experiment [1], in experiment [2], in experiment [3], in experiment [6], in experiment [7] and in experiment [8] was “inactive” throughout. The Potency entry in experiment [9], in experiment [10], in experiment [11], in experiment [12], in experiment [13] and in [14] was “inactive” throughout. Further, the Potency result in experiment [15] was “inactive”. The outcome in experiment [4] and in experiment [5] was inactive.
As for `CN(C)CCN1C(=O)c2ccccc2N(C)c2ccccc21`, the Potency entry in experiment [1], in [2], in experiment [3], in experiment [6], in experiment [8] and in experiment [10] was “inactive” throughout. Also, the Potency entry in [11], in experiment [12], in experiment [16], in [13], in [14] and in experiment [15] was “inactive” in each case. Also, the outcome in [4] and in [5] was inactive.
As for `O=[N+]([O-])c1ccc(/C=N\O)o1`, the Potency entry in experiment [1], in experiment [3], in [6], in experiment [7], in [17] and in experiment [8] was “inactive” each time. The Potency result in experiment [9], in [10], in experiment [18], in experiment [11], in [12] and in experiment [16] was “inactive” in each case. The Potency entry in experiment [14] and in experiment [15] was “inactive” throughout. Moreover, the Potency in [2] is 23.7 µM (active). Moreover, the outcome in [4] and in experiment [5] was inactive.
With `COc1cc(C(C)C)ccc1C`, the activity change, negative = cytotoxicity in [1] is 2.71% [at 19 µM]; in experiment [20], -0.449% [at 13.5 µM]; in experiment [7] it was 0.485% [at 13.5 µM]; in experiment [17], -2.99% [at 13.5 µM]. In addition, the activity, positive = activation in experiment [2] is 17.4% [at 19 µM]. Besides, the activity change in experiment [3] is 0.369% [at 11.8 µM, stronger effect = higher value]. In addition, the activation was 3.09% [at 15.8 µM] in [4]; -0.338% [at 11.8 µM] in [5]; 0.156% [at 13.6 µM] in [19]; -3.2% [at 13.5 µM] in [8]; 0.168% [at 15.9 µM] in experiment [10]; -0.0401% [at 15.8 µM] in experiment [11]. The figures for the activation in [12] and in experiment [14] were -1.07% [at 19 µM] and -1.89% [at 19 µM], respectively. The figures for the activity, negative = inhibition in experiment [9] and in experiment [18] were -13.4% [at 12.7 µM] and 8.74% [at 12.6 µM], respectively. Further, the activity change, negative = inhibition in experiment [16] was -0.604% [at 18.9 µM]; in experiment [13], -2.77% [at 19 µM]; in [15] it was 15.4% [at 18.9 µM].
On to `CC(C)C1OCCN1CCOC(=O)NCCCCCCNC(=O)OCCN1CCOC1C(C)C` (configuration not stated), for which the Potency entry in experiment [1], in [2], in experiment [3], in experiment [19], in [20] and in experiment [7] was “inactive” throughout. The Potency entry in [17], in [8], in experiment [9], in [10], in [18] and in experiment [11] was “inactive” throughout. Also, the Potency entry in [12], in experiment [16], in experiment [13], in experiment [14] and in [15] was “inactive” throughout. In addition, the result in [4] and in [5] was inactive.
As for `c1ccc(COCc2ccccc2)cc1`, the Potency entry in experiment [1], in experiment [2], in experiment [3], in experiment [6], in experiment [20] and in experiment [17] was “inactive” each time. The Potency entry in experiment [8], in experiment [9], in [10], in experiment [18], in experiment [11] and in experiment [12] was “inactive” throughout. Moreover, the Potency entry in [16], in experiment [13], in experiment [14] and in [15] was “inactive” throughout. The outcome in experiment [4] and in experiment [5] was inactive.
